Several values for one entry are separate records, joined by “and”; a condition that tells them apart may be missing. Identical values can stand only once. Results filed as inconclusive are left out. Where a call stands in place of a potency, no number is given. The source holds several records for some structures; these can differ, active in one and inactive in another. Activity calls are given as the source filed them. Calls come from the whole dose curve; as a rule, active = well fitted cell-killing curve with a large enough effect in the repeat runs; inconclusive = weak or mixed curves, or effect the other way; inactive = no such curve, though single readings can be large or run the other way.
experiment: qHTS assay to identify small molecule agonists of the vitamin D receptor (VDR) signaling pathway - cell viability counter screen (AID 743224); conditions: VDR-bla HEK293T viability, CellTiter-Glo luminescence, 16 h; series mostly up to 62.6 µM; note: nearly all actives have a fitted effect of over 50% in size
From the text: U.S. Tox21 Program National Center for Advancing Translational Sciences [NCATS] NIH Chemical Genomics Center [NCGC] U.S. Environmental Protection Agency [EPA] National Institutes of Environmental Health Sciences [NIEHS] National Toxicology Program [NTP] U.S. Food and Drug Administration [FDA] Tox21 Assay Overview: The vitamin D receptor (VDR), a member of nuclear hormone receptor superfamily, plays a critical role in calcium homeostasis and bone metabolism. It is also involved in cell differentiation and growth, and thrombogenicity. […] The cytotoxicity of the Tox21 compound library against the VDR-bla cell line was tested in parallel by measuring the cell viability using CellTiter-Glo assay (Promega, Madison, WI) in the same wells.
Tox21 Assay Protocol Summary: VDR-bla cells were dispensed at 2,000 cells/6 uL/well into black wall/clear-bottom 1536-well plates using a Multidrop Combi (Thermo Fisher Scientific, Waltham, MA) dispenser. After the assay plates were incubated at a 37C and 5% CO2 for 4 h, 23 nL of compounds dissolved in DMSO, positive controls or DMSO only was transferred to the assay plate by a Pintool station (Kalypsys, San Diego, CA). The plates were incubated at 37C and 5% CO2 for 16 h. After 1 uL of LiveBLAzerTM B/G FRET substrate was added using a Bioraptr Flying Reagent Dispenser (FRD) workstation (Beckman Coulter, Indianapolis, IN, USA), the plates were incubated at room temperature for 2 h, and fluorescence intensity was measured by an Envision plate reader (PerkinElmer, Shelton, CT). For cell viability readout that measures cytotoxicity, 3 ul/well of CellTiter-Glo reagent was added into the assay plates using a FRD. After 30 min incubation at room temperature, the luminescence intensity in the plates was measured using a ViewLux (PerkinElmer) plate reader.
Potency is the fitted concentration of half-maximal effect.

Structure (SMILES)	Potency
COC(=O)[C@H]1[C@H]2C[C@@H]3c4[nH]c5cc(OC)ccc5c4CCN3C[C@H]2C[C@@H](OC(=O)c2cc(OC)c(OC)c(OC)c2)[C@@H]1OC	inactive
COc1ccc(Cc2cnc(N)nc2N)cc1OC	inactive
CC(C)CCCCCCc1ccc(O)cc1	19.8 µM (active) and 30.9 µM (active)
Cc1cc(Cc2cc(C)cc(C(C)(C)C)c2O)c(O)c(C(C)(C)C)c1	9.82 µM (active) and 13.8 µM (active)
O=C1CC2(CCCC2)CC(=O)N1CCCCN1CCN(c2ncccn2)CC1	inactive
CC(C)(C)c1cc(C(C)(C)C)c(O)c(C(C)(C)C)c1	38.9 µM (active)
Nc1ccc2cc3ccccc3cc2c1	inactive
COc1ccc(COC(C)=O)cc1	inactive
Cc1scc2c1N(C(=O)CN1CCN(C)CC1)c1ccccc1NC2=O	inactive
Cc1ccc(-c2cc(C(F)(F)F)nn2-c2ccc(S(N)(=O)=O)cc2)cc1	inactive
CC[C@@H](N)CO	inactive
O=C(O)c1cn(-c2ccc(F)cc2)c2cc(N3CCNCC3)c(F)cc2c1=O	inactive
CCCCC(CC)COC(=O)CC(C(=O)OCC(CC)CCCC)S(=O)(=O)O (stereo not given)	42 µM (active) and 43.6 µM (active)
CCn1c2ccccc2c2cc(N)ccc21	inactive
CN(C)c1ccc(C(=C2C=CC(=[N+](C)C)C=C2)c2ccccc2)cc1	219 nM (active) and 2.11 µM (active)
C[N+]1([O-])CCOCC1	inactive
Nc1nc(=S)c2[nH]cnc2[nH]1	1.74 µM (active) and 3.35 µM (active)
Cc1cc(OCCOCC[N+](C)(C)Cc2ccccc2)ccc1C(C)(C)CC(C)(C)C	17.3 µM (active) and 26.6 µM (active)
Nc1ccc(O)cc1	inactive
C=C(C)C(=O)O	inactive

Structure (SMILES)	Potency
Nc1nc2ccccc2[nH]1	inactive
Cc1ccnc2c1NC(=O)c1cccnc1N2C1CC1	inactive
CC(C)(C)c1ccc(O)c(C(C)(C)C)c1	34.5 µM (active) and 30.9 µM (active)
CCCCCC(=O)O[C@]1(C(C)=O)CC[C@H]2[C@@H]3CCC4=CC(=O)CC[C@]4(C)[C@H]3CC[C@@]21C	43.4 µM (active) and inactive
Cc1cc(C2(c3cc(C)c(O)cc3C)OS(=O)(=O)c3ccccc32)c(C)cc1O	inactive
CCN(CC)c1ccc2c(C)cc(=O)oc2c1	inactive
CCC(C)(Oc1ccc(C2(c3ccc(OC(C)(CC)C(=O)O)cc3)CCCCC2)cc1)C(=O)O (stereo not given)	inactive
COC(c1ccccc1)(c1ccccc1)[C@H](Oc1nc(C)cc(C)n1)C(=O)O	inactive
c1ccc2n[nH]nc2c1	inactive and 38.9 µM (active)
O=Cc1ccc(Cl)cc1	inactive
C=CC(=O)OCCCCCCCC	inactive
C/C=C/c1ccc(OCC)c(O)c1	inactive
CCCNC(C)C(=O)Nc1ccccc1C (stereo not given)	inactive
CCC(=O)/C=C/C1C(C)=CCCC1(C)C (stereo not given)	inactive
NC(N)=NC(=O)Cc1c(Cl)cccc1Cl	inactive
CC(C)CCOCc1ccccc1	inactive
CC1COc2c(N3CCN(C)CC3)c(F)cc3c(=O)c(C(=O)O)cn1c23 (stereo not given)	inactive
O=C(O)Cn1cnnn1	inactive
Oc1c(Cl)cc(Cl)c(Cl)c1Cc1c(O)c(Cl)cc(Cl)c1Cl	24.5 µM (active) and 21.9 µM (active) and 2.66 µM (active)
Cc1ccc(S(=O)(=O)Oc2ccc(N=Nc3ccc(-c4ccc(N=Nc5c(O)ccc6cc(S(=O)(=O)O)cc(S(=O)(=O)O)c56)c(C)c4)cc3C)cc2)cc1	inactive
